Where a name gives a salt, the structure may show the parent alone. ± gives the standard deviation of the averaged measurements. Whole data set: some 1,900 compounds, median “normalised cell viability (NPI; 0 = phenylarsine oxide control, 1 = DMSO control)” near 1, cut for the lowest 2% near 0.039. What follows is part of a selection rich in the lowest values, with near analogues and random picks from the rest.
Tested on: NCI-H1944
Assay: normalised cell viability (NPI; 0 = phenylarsine oxide control, 1 = DMSO control) (fraction of DMSO control); NCI-H1944 is a non-small cell lung cancer line; higher = more viable cells (less compound toxicity)
Settings: 6 days
[1] = glucocorticoid arm: hydrocortisone 2.75 uM co-treatment, compound 1 µM
[2] = glucocorticoid arm: hydrocortisone 2.75 uM co-treatment, compound 5 µM
[3] = glucocorticoid arm: hydrocortisone 2.75 uM pre-treated 2 days and continued, compound 1 µM
[4] = glucocorticoid arm: hydrocortisone 2.75 uM pre-treated 2 days and continued, compound 5 µM
[5] = glucocorticoid arm: vehicle, compound 1 µM
[6] = glucocorticoid arm: vehicle, compound 5 µM
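Also: CTB read-out in 384-well plates, triplicate wells, NPI normalised per plate against 1 µM phenylarsine oxide (0) and 0.1% DMSO (1) controls.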

Compound | normalised cell viability [1] | normalised cell viability [2] | normalised cell viability [3] | normalised cell viability [4] | normalised cell viability [5] | normalised cell viability [6]
CN(CC[C@@H](Oc1ccc(C(F)(F)F)cc1)c1ccccc1)CC(=O)[O-].[Li+] | 0.992 ± 0.0046 | 0.989 ± 0.011 | 0.99 ± 0.014 | 0.998 ± 0.018 | 0.979 ± 0.016 | 0.9777 ± 0.0035
NCCC[C@](N)(C(=O)O)C(F)F (racemic) [DL-alpha-Difluoromethylornithine hydrochloride] | 0.9853 ± 0.0063 | 0.923 ± 0.021 | 0.9873 ± 0.0064 | 0.932 ± 0.011 | 0.9863 ± 0.0055 | 0.9817 ± 0.0032
O=C(CCCN1C(=O)c2cccc3cccc(c23)C1=O)NO [Nullscript] | 0.981 ± 0.011 | 0.961 ± 0.029 | 1 ± 0.012 | 0.987 ± 0.018 | 1 ± 0.0082 | 1.01 ± 0.014
c1cc(CN2CCCNCCNCCCNCC2)ccc1CN1CCCNCCNCCCNCC1 [Plerixafor] | 1 ± 0.018 | 1 ± 0.017 | 1.01 ± 0.011 | 0.996 ± 0.016 | 1.006 ± 0.0063 | 1.01 ± 0.013
CNCc1ccc(-c2[nH]c3cc(F)cc4c3c2CCNC4=O)cc1 | 0.982 ± 0.0036 | 1 ± 0.071 | 0.968 ± 0.0095 | 1.01 ± 0.022 | 0.989 ± 0.013 | 0.948 ± 0.022
CCCCc1nc2cc(/C=C/C(=O)NO)ccc2n1CCN(CC)CC [Pracinostat (SB939)] | 0.9753 ± 0.004 | 0.00959 ± 0.0058 | 1 ± 0.0095 | 0.0658 ± 0.0071 | 0.686 ± 0.077 | 0.000852 ± 0.0004
Nc1ncnc2c1c(-c1cccc(OCc3ccccc3)c1)cn2C1CC(CN2CCC2)C1 (configuration not stated) | 0.457 ± 0.025 | 0.366 ± 0.021 | 0.596 ± 0.0046 | 0.436 ± 0.062 | 0.939 ± 0.013 | 0.776 ± 0.039
O=C(NCCO)c1ccc2c(c1)nc(Nc1cccc(Cl)c1)c1ccncc12 [CK2 Inhibitor 2] | 1.02 ± 0.022 | 0.854 ± 0.028 | 1.03 ± 0.015 | 1.07 ± 0.021 | 1.001 ± 0.0081 | 0.567 ± 0.033
COc1cccc2c1C(=O)c1c(O)c3c(c(O)c1C2=O)C[C@@](O)(C(=O)CO)C[C@@H]3O[C@H]1C[C@H](N)[C@H](O)[C@H](C)O1 [Doxorubicin hydrochloride; 4'-Epiadriamycin; Doxorubicin HCl] | 0.454 ± 0.36 | 0.288 ± 0.3 | 0.754 ± 0.26 | 0.484 ± 0.48 | 0.178 ± 0.17 | 0.129 ± 0.14
CCCCC(=O)OCC(=O)[C@]1(O)Cc2c(O)c3c(c(O)c2[C@@H](O[C@H]2C[C@H](NC(=O)C(F)(F)F)[C@H](O)[C@H](C)O2)C1)C(=O)c1c(OC)cccc1C3=O [Valrubicin] | 0.665 ± 0.04 | 0.868 ± 0.016 | 0.973 ± 0.016 | 0.982 ± 0.017 | 0.228 ± 0.017 | 0.374 ± 0.0045
CC(=O)[C@]1(O)Cc2c(O)c3c(c(O)c2[C@@H](O[C@H]2C[C@H](N)[C@H](O)[C@H](C)O2)C1)C(=O)c1ccccc1C3=O [Idarubicin hydrochloride; Idarubicin; 4-DMD HCl] | 0.0183 ± 0.0037 | 1.06 ± 0.026 | 0.0494 ± 0.0094 | 1.033 ± 0.0058 | 0.00163 ± 0.00068 | 1.006 ± 0.0075
CC(=O)[C@]1(O)Cc2c(O)c3c(c(O)c2[C@@H](O[C@H]2C[C@H](N)[C@H](O)[C@H](C)O2)C1)C(=O)c1ccccc1C3=O [Idarubicin hydrochloride] | 0.00497 ± 0.00094 | 0.0017 ± 0.0005 | 0.00532 ± 0.0009 | 0.024 ± 0.0063 | 0.00471 ± 0.00071 | 0.00231 ± 0.00037
COc1cccc2c1C(=O)c1c(O)c3c(c(O)c1C2=O)C[C@@](O)(C(C)=O)C[C@@H]3O[C@H]1C[C@H](N)[C@H](O)[C@H](C)O1 [Daunorubicin hydrochloride; Daunorubicin HCl] | 0.0398 ± 0.0066 | 1.05 ± 0.011 | 0.587 ± 0.027 | 1.013 ± 0.0058 | 0.0031 ± 0.0017 | 1.007 ± 0.0058
NC(CCCP(=O)(O)O)C(=O)O (racemic) [(±)-2-Amino-5-phosphonopentanoic acid] | 0.987 ± 0.0072 | 0.9967 ± 0.0031 | 0.9907 ± 0.0083 | 0.993 ± 0.0028 | 0.98 ± 0.0056 | 0.9857 ± 0.0098
N[C@@H](CCC(=O)N[C@@H](CSN=O)C(=O)NCC(=O)O)C(=O)O [S-Nitrosoglutathione] | 1.003 ± 0.0058 | 1.02 ± 0.025 | 1.02 | 1.04 ± 0.064 | 0.9933 ± 0.0035 | 1 ± 0.014
c1ccc2c(c1)CC(N1CCN(c3cccc4c3OCCO4)CC1)C2 | 0.988 ± 0.019 | 0.9857 ± 0.0084 | 0.995 ± 0.015 | 1.03 ± 0.081 | 1.003 ± 0.0058 | 1.02 ± 0.011
Nc1nccc2c1ncn2[C@@H]1O[C@H](CO)[C@@H](O)[C@H]1O [3-deazaadenosine] | 0.989 ± 0.0099 | 0.973 ± 0.025 | 0.996 ± 0.012 | 0.981 ± 0.011 | 0.9687 ± 0.0035 | 0.968 ± 0.0062
O=C(c1ccc(Nc2nccc(-c3cc4ccccc4s3)n2)cc1)N1CCC(N2CCCC2)CC1 [IKK-16 (IKK Inhibitor VII)] | 0.901 ± 0.0072 | 0.626 ± 0.03 | 0.913 ± 0.015 | 0.837 ± 0.021 | 0.9453 ± 0.0065 | 0.0503 ± 0.008
CNCC[C@H](Oc1cccc2ccccc12)c1cccs1 [Duloxetine HCl] | 0.9993 ± 0.0011 | 0.9847 ± 0.0032 | 1.01 ± 0.018 | 0.98 ± 0.015 | 0.999 ± 0.0095 | 0.9923 ± 0.0083
C[n+]1cc2c3c(ccc2c2ccc4cc5c(cc4c21)OCO5)OCO3 [Sanguinarine chloride] | 1.04 ± 0.011 | -0.0014 ± 0.001 | 0.903 ± 0.2 | -0.00109 ± 0.00052 | 0.983 ± 0.037 | -0.000203 ± 0.00043
Cc1ccccc1CNc1ncnc2c1ncn2[C@@H]1O[C@H](CO)[C@@H](O)[C@H]1O [Metrifudil] | 1.01 ± 0.011 | 1.03 ± 0.017 | 1.02 | 1.04 ± 0.071 | 0.996 ± 0.004 | 1.001 ± 0.0085
O=C(O)C1CCNCC1 [Isonipecotic acid] | 1.003 ± 0.0058 | 1.02 ± 0.017 | 1.01 ± 0.018 | 1.04 ± 0.07 | 0.9937 ± 0.0015 | 1.001 ± 0.0078

— the supplement of paper PMC8285479
